This note sets out measurements from PubChem BioAssay (EPA / NIEHS).

Records with an inconclusive call do not appear. Calls of active or inactive are those of the source. Rule for the calls: active = hit-call score of the fitted dose curve at least 0.9, where 1 is the maximum; inconclusive = response in the unintended direction; inactive = score below 0.9.

Read-out in the test: glucuronosyltransferase (UGT1A1), UGT1A1 (gene 54658)
Nature of the test: CLD_UGT1A1_24hr: CellzDirect (CLD) Gene Expression Assay for glucuronosyltransferase (UGT1A1) at 24 hours (AID 2283696). How it is done:
CLD_24hr is a cell-based, multiplexed-readout assay that uses hepatocyte, a human liver primary cell, with measurements taken at 24 hours after chemical dosing in a 96-well plate.CLD_UGT1A1_24hr is one of 16 assay component(s) measured or calculated from the CLD_24hr assay. It is designed to make measurements of mRNA induction, a form of inducible reporter, as detected with chemiluminescence signals by Quantitative Nuclease Protection Assay (qNPA) technology.Data from the assay component CLD_UGT1A1_24hr was analyzed at the endpoint, CLD_UGT1A1_24hr, in the positive analysis fitting direction relative to DMSO as the negative control and baseline of activity. Using a type of inducible reporter, gain-of-signal activity can be used to understand changes in the reporter gene as they relate to the gene UGT1A1. Furthermore, this assay endpoint can be referred to as a primary readout. To generalize the intended target to other relatable targets, this assay endpoint is annotated to the transferase intended target family, where subfamily is glucuronosyltransferase.
Human hepatocyte cultures were treated daily for two consecutive days with fresh dosing solutions containing appropriate concentrations of the 320 ToxCast chemicals (chemical identities were blinded to CellzDirect and other ToxCast collaborators), vehicle control (0.2% DMSO), and positive control inducers as summarized in Table 1. Due to the large number of treatment groups and chemicals examined, the ToxCast chemicals were divided into two groups (spanning two independent cultures of hepatocytes from separate donor preparations (Hu778: ToxCast plates 1 and 2; Hu776: ToxCast plates 3 and 4). Each preparation of human hepatocyte cultures was treated with respective vehicle control, medium only control, set of six positive controls/reference chemicals for the five hepatic receptor pathways, and a subset of eight of the ToxCast chemicals (indoxacarb, pyrithiobac-sodium, norflurazon, cyhalofop-butyl, methomyl, thiram, acetochlor, and propiconazole). These replicate data, coupled with internal replicates designed within the blinded ToxCast chemical library, provided additional data to evaluate interindividual differences between hepatocyte preparations and their potential impact on chemical profiles.Cell morphology and integrity were evaluated using phase-contrast microscopy as an indicator of hepatocyte cell health (Tyson & Green, 1987). Cultures for each treatment group (i.e., media, vehicle [0.2% DMSO], positive control inducers [multiple concentrations], and the ToxCast chemicals [multiple concentrations]) were observed and cell morphology was assessed relative to vehicle control cultures at each harvest time point (0, 6, 24, or 48 h). […] Images were evaluated at the conclusion of the study to assess changes in cell integrity and account for the effects of chemical exposure on uncharacteristic changes in concentration-dependent gene expression profiles. The results from these determinations of apparent cytotoxicity were annotated (yes/no) alongside the corresponding qNPA data for reference.At the conclusion of each treatment period, hepatocyte cultures (96-well) were washed with 1 volume of HBSS, lysed by addition of 25 ul ArrayPlate lysis buffer (HTG, Tucson, AZ), and 70 ul/well of Denaturation Oil, denatured by incubation at 95C for 10 min, and frozen at approximately -70C until analysis by nuclease protection assay (qNPA) (Roberts et al., 2007). For qNPA analysis, cell lysates were thawed at 50C for approximately 30 min, qNPA probes were added, and samples were incubated at 95C for 10 min to begin the detection process by denaturing the target RNA, dissociating the duplexes and secondary structure hybridization. At the conclusion of the hybridization period, S1 nuclease reagent was added to each sample to digest all nonprotected nucleotides at 50C for 60-90 min. […]
With `CSC1=N[C@@](C)(c2ccccc2)C(=O)N1Nc1ccccc1`, the compound was classed as inactive. Consider `C#CCC1=C(C)C(OC(=O)C2C(C=C(C)C)C2(C)C)CC1=O` (stereo not given), for which the result was inactive.

As to `CN1COCN(Cc2cnc(Cl)s2)C1=N[N+](=O)[O-]`, the compound was called inactive. Same read-out and setting: then `CCC(CC)Nc1c([N+](=O)[O-])cc(C)c(C)c1[N+](=O)[O-]`, with “inactive”. Same read-out and setting: then `CN(C)C(=O)Nc1cccc(C(F)(F)F)c1`, with “inactive”. In general, AC50 refers to the concentration at which the activity in the assay is half-maximal. For the compound `CCCCN(CC)c1c([N+](=O)[O-])cc(C(F)(F)F)cc1[N+](=O)[O-]`, the AC50 is 9.11 µM (active). As for `CC1(C(=O)Nc2ccc(O)c(Cl)c2Cl)CCCCC1`, the result was inactive. Still for that read-out and setting: then `FC(F)C(F)(F)OCC(Cn1cncn1)c1ccc(Cl)cc1Cl` (stereo not given), with “inactive”; and `Cc1nn(-c2cc(NS(C)(=O)=O)c(Cl)cc2Cl)c(=O)n1C(F)F`, with “inactive”; and `COc1cc(OC)nc(Sc2cccc(Cl)c2C(=O)O)n1`, with “inactive”. Same read-out and setting: then `CNC(=O)ON=C(C)SC`, with “inactive”; and `CCOP(=S)(OCC)OC(Cl)C(Cl)(Cl)Cl` (stereo not given), with “inactive”. For the compound `CCOP(=S)(OCC)SCCSCC`, the AC50 is 24.6 µM (active).

On to `CC(COc1ccc(Oc2ccccc2)cc1)Oc1ccccn1` (stereo not given), for which the AC50 was 4.08 µM (active). Turning to `CCOC(=O)COc1cc(-c2nn(C)c(OC(F)F)c2Cl)c(F)cc1Cl`, the outcome was inactive. Turning to `O=C(O)c1cc(Oc2ccc(C(F)(F)F)cc2Cl)ccc1[N+](=O)[O-]`, the outcome was inactive. On the same count and under the same terms, then `COP(=O)(OC)SCn1c(=O)oc2cc(Cl)cnc21`, with “inactive”.

Turning to `CSc1nnc(C(C)(C)C)c(=O)n1N`, the compound was classed as inactive. On the same count and under the same terms, then `CC(C)[C@H](C(=O)O[C@H](C#N)c1cccc(Oc2ccccc2)c1)c1ccc(Cl)cc1`, with “inactive”; and `CCc1cccc(C)c1N(C(=O)CCl)C(C)COC` (stereo not given), with “inactive”.

In the case of `S=C1NCCN1`, the compound was called inactive. On to `CCOP(=O)(NC(C)C)Oc1ccc(SC)c(C)c1` (stereo not given), for which the compound was called inactive. On the same count and under the same terms, then `CCC(=NOC/C=C/Cl)C1=C(O)CC(C2CCOCC2)CC1=O` (stereo not given), with “inactive”; and `CC(C)=CC1C(C(=O)OCN2C(=O)C3=C(CCCC3)C2=O)C1(C)C` (stereo not given), with “inactive”. Same read-out and setting: then `CCOP(=O)(SC(C)CC)N1CCSC1=O` (stereo not given), with “inactive”. Same read-out and setting: then `CC[C@H](C)[C@H]1O[C@]2(C=C[C@@H]1C)C[C@@H]1C[C@@H](C/C=C(\C)[C@@H](O[C@H]3C[C@H](OC)[C@@H](O[C@H]4C[C@H](OC)[C@@H](NC)[C@H](C)O4)[C@H](C)O3)[C@@H](C)/C=C/C=C3\CO[C@@H]4[C@H](O)C(C)=C[C@@H](C(=O)O1)[C@]34O)O2`, with “inactive”. `CCOP(=S)(Oc1cnc(C(C)(C)C)nc1)OC(C)C` (stereo not given): the AC50 is 3.14 µM (active). On to `CNC(=O)Oc1cccc2c1OC(C)(C)O2`, for which the result was inactive.

Turning to `C[N+]1(C)CCCCC1`, the outcome was inactive. With `CCCCSP(=O)(SCCCC)SCCCC`, the AC50 was 1.9 µM (active). For `CON=C(C(=O)OC)c1ccccc1CON=C(C)c1cccc(C(F)(F)F)c1`, the outcome was inactive. On to `Cc1ccn2nc(S(=O)(=O)Nc3c(F)cccc3F)nc2n1`, for which the compound was called inactive. Take `CCOP(=O)(OCC)Oc1cc(C)nc(C(C)C)n1`: the outcome was inactive. Turning to `CC(Oc1cccc(Cl)c1)C(=O)O` (stereo not given), the compound was classed as inactive. `COc1cccc(C(=O)NN(C(=O)c2cc(C)cc(C)c2)C(C)(C)C)c1C`: the AC50 was 4.26 µM (active). As to `CCc1cnc(C2=NC(C)(C(C)C)C(=O)N2)c(C(=O)O)c1` (stereo not given), the result was inactive. Still for that read-out and setting: then `Nc1c(Cl)cc([N+](=O)[O-])cc1Cl`, with “inactive”; and `CC(C1CC1)C(O)(Cn1cncn1)c1ccc(Cl)cc1` (stereo not given), with “inactive”. As to `C#CC(C)(C)NC(=O)c1cc(Cl)cc(Cl)c1`, the AC50 was 1.69 µM (active).

Take `CCC(=O)Nc1ccc(Cl)c(Cl)c1`: the result was inactive.
